Results as given in ChEMBL document CHEMBL5308504, “Tm Shift (DSF) assay results for EUbOPEN Chemogenomics Library” (2023).

Tests used:
Conditions in all cases: Compound concentration 20.0 uM, Protein concentration 2.0 uM, Result type QC Liability
[1] = target: Tyrosine-protein kinase ABL1 (Homo sapiens) (UniProt P00519)
[2] = target: Cyclin-dependent kinase 2 (Homo sapiens) (UniProt P24941)
[3] = target: Casein kinase I isoform delta (Homo sapiens) (UniProt P48730)
[4] = target: Glycogen synthase kinase-3 beta (Homo sapiens) (UniProt P49841)
[5] = target: Mitogen-activated protein kinase 1 (Homo sapiens) (UniProt P28482)
[6] = target: T1, Aurora kinase A (Homo sapiens) (UniProt O14965)
T1 sequence (whole entry): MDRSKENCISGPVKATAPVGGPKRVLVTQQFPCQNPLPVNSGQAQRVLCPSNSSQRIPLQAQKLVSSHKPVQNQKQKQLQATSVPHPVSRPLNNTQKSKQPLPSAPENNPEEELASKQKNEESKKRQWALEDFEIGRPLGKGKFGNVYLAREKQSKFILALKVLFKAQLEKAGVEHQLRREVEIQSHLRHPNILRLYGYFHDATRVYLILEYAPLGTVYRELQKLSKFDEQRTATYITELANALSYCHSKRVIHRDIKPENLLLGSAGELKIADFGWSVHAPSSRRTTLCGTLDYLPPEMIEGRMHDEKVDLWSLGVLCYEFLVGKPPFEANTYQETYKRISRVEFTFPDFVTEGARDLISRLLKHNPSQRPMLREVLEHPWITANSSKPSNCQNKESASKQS

Chain of Casein kinase I isoform delta (Homo sapiens) (P48730 whole entry, looked up, canonical isoform): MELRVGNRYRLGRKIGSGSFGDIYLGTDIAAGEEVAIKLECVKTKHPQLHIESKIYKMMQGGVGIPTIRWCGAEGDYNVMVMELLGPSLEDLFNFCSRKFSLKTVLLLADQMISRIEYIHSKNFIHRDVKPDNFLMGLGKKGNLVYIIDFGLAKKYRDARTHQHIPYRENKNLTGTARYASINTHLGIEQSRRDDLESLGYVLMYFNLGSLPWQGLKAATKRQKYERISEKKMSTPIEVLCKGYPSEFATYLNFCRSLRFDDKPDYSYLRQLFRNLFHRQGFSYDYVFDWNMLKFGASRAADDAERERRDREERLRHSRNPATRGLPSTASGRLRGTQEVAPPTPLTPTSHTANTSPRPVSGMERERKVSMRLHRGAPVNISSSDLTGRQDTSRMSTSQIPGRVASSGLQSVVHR
Chain of Tyrosine-protein kinase ABL1 (Homo sapiens) (P00519 whole entry): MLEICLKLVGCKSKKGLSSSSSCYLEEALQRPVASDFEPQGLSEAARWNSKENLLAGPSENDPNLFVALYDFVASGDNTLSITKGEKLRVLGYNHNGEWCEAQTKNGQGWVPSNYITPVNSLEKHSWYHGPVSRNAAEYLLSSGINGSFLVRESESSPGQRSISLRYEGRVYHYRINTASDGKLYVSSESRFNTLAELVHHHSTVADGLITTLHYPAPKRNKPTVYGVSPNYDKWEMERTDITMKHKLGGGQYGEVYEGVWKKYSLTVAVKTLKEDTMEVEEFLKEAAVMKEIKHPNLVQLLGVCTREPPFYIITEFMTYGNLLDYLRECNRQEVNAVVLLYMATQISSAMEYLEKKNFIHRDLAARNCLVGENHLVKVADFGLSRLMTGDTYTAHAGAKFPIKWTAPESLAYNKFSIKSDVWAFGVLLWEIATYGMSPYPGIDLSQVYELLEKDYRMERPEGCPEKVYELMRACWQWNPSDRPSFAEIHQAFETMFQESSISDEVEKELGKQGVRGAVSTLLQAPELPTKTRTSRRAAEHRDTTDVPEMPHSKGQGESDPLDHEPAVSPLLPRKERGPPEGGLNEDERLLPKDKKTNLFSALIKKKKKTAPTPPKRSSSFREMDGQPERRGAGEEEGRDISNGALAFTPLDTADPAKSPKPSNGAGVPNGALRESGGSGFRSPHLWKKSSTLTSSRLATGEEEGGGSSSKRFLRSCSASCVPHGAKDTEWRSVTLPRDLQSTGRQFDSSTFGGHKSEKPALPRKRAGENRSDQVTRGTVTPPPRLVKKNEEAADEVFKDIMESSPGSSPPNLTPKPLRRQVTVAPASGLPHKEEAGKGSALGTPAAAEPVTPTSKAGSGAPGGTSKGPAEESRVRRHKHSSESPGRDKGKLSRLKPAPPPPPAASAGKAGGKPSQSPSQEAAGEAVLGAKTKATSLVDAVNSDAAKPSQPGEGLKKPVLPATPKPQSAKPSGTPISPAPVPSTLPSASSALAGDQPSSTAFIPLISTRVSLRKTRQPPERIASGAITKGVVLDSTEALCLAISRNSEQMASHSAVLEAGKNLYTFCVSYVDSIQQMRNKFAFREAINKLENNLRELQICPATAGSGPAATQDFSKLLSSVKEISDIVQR
Chain of Mitogen-activated protein kinase 1 (Homo sapiens) (P28482 whole entry): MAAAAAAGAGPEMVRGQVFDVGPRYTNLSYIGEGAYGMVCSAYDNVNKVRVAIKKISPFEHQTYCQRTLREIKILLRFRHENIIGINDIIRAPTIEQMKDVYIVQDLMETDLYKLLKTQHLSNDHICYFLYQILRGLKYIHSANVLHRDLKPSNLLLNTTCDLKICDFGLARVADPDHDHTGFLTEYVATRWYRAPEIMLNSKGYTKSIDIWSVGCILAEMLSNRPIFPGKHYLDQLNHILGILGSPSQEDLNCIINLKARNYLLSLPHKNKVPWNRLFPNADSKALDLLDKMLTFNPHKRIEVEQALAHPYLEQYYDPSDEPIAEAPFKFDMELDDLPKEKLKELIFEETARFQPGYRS
Chain of Glycogen synthase kinase-3 beta (Homo sapiens) (P49841 whole entry, looked up): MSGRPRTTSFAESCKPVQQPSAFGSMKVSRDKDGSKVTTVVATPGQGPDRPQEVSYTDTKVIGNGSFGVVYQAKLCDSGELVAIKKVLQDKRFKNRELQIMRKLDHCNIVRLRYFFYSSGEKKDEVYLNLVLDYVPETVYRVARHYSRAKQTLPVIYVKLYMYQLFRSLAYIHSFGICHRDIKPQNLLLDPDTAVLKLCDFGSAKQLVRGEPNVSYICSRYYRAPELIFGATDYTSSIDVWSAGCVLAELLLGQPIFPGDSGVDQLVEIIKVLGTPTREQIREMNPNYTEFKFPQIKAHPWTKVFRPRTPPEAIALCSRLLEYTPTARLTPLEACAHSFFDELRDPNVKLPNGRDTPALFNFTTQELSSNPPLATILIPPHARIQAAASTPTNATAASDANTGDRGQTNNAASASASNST

| SMILES | ΔTm [1] [°C] | ΔTm [2] [°C] | ΔTm [3] [°C] | ΔTm [4] [°C] | ΔTm [5] [°C] | ΔTm [6] [°C] |
| --- | --- | --- | --- | --- | --- | --- |
| O=C(Nc1cccc(Nc2nccc(Nc3cccc(C(F)(F)F)c3)n2)c1)C1CC1 | 1.63 | 1.44 | 1.09 | 3.86 | 0.42 |  |
| CN(C(=O)c1ccccc1)c1ccc2c(c1)[nH]/c(=N\C(=O)c1ccc(Br)s1)n2CCC(N)=O | 3.94 | 0.69 | 6.56 | 0.89 | 0.41 | 3.75 |
| CC(C)(O)[C@H](F)CN1Cc2cc(NC(=O)c3cnn4cccnc34)c(N3CCOCC3)cc2C1=O | 2.02 | -0.03 | 0.59 | 0.95 | 0.46 | 3.04 |
| CC(=O)c1c(C)c2cnc(Nc3ccc(N4CCN(CCOCCOCCOCCNC(=O)COc5cccc6c5C(=O)N(C5CCC(=O)NC5=O)C6=O)CC4)cn3)nc2n(C2CCCC2)c1=O (stereo not drawn) | -0.65 | -0.26 | 1.49 | 1.18 | -1.16 | 0.61 |
| NC(=O)OC[C@H](NC(=O)Cn1nc(-c2ccc(Cl)cc2)n(C[C@H](O)C(F)(F)F)c1=O)c1cccc(C(F)(F)F)c1 | 1.4 | 1.62 | 0.82 | 2.1 | 1.35 | 0.82 |
| CN(C)C(=O)c1cc2cnc(Nc3ccc(N4CCN(CCCCNC(=O)COc5cccc6c5C(=O)N(C5CCC(=O)NC5=O)C6=O)CC4)cn3)nc2n1C1CCCC1 (stereo not drawn) | 0.61 | 0.81 | -0.24 | -0.75 | 0.11 | 4.38 |
| Cc1cc(C)nc(Nc2ncc(C(=O)NCCc3c(C)[nH]c4ccccc34)cn2)c1 | -0.23 | 0.75 | -0.55 | -2.26 | -0.02 | 0.27 |
| COc1cc(Oc2nc(-c3ccc(NC(=O)C4CCOC4)cc3)nn3c(C)nc(C)c23)cc(OC)c1OC (stereo not drawn) | 0.18 | 0.72 | 0.03 | -0.39 | 0.18 | 0.1 |
| Cn1c(Nc2c(Cl)cccc2Cl)nc2ccc3nc[nH]c(=O)c3c21 | 9.85 | 0.91 | 0.64 | 1.08 | 0.09 | 1.49 |
| CN(CC(=O)Nc1ccc(F)c(F)c1F)C(=O)c1ccc2c(c1)OCCO2 | 0.3 | 0.89 | 0.08 | -0.75 | 0.49 | -0.17 |
| COc1cc(C(=O)NC2CCN(C)CC2)ccc1Nc1ncc2c(n1)N(C1CCCC1)CC(F)(F)C(=O)N2C | 0.35 | 0.09 | 1.15 | -0.4 | 0.38 | 0.78 |
| Oc1c(-c2cccnc2)cnn1-c1ccccn1 | -0.25 | 0.31 | 0.78 | -0.42 | 0.36 | -0.05 |
| CC/C(=C(\c1ccccc1)c1ccc(OCCN(C)C)cc1)c1ccccc1 | -1.51 | -1.86 | 0.3 | -1.42 | -0.3 | -2.91 |
| O=C1CCCc2[nH]c(-c3ccnc(NCC4CC4)c3)c(Nc3ccccc3)c21 | -0.41 | 0.46 | 3.16 | 1.37 | -0.73 | 0.11 |
| Cc1[nH]nc(C(F)(F)F)c1Cc1sc2c(c1C(=O)N1C[C@](C)(O)CO1)c(=O)n(C)c(=O)n2C(C)C | 0.24 | 0.67 | -0.27 | 0.32 | 0.23 | -0.32 |
| CC1(C)CCN(C(=O)C2CN(c3c4c(nc5ccnn35)CCNCC4)C2)C1 | -0.37 | 0.71 | 0.26 | -0.71 | 0.08 | -0.02 |
| CCNC1=N[C@@H]2[C@@H](O)[C@H](O)[C@@H](CO)O[C@@H]2S1 | 0.07 | 0.73 | 0.01 | -0.6 | 0.28 | -0.73 |
| O=C(CCCN1CCC(O)(c2ccc(Cl)cc2)CC1)c1ccc(F)cc1 | 0.25 | 0.82 | 0.25 | -0.66 | 0.38 | -0.3 |
| CNC(=O)c1cc(C(=O)N[C@H]2[C@@H]3COC[C@@H]32)cc2c1O[C@H](CF)[C@H]2c1ccccc1 | 0.27 | 0.34 | 0.02 | -0.78 | 0.3 | 0.31 |
| CCC(=O)N[C@@H]1CC[C@H](C(=O)N(C)c2ccc(-c3nc4ccccc4o3)cc2)C1 | 0.73 | 0.64 | 0.6 | -0.1 | 0.12 | 0.03 |
| CC(C)N(C(=O)C1CCOCC1)c1cc(F)c(Oc2ncc(Cn3nccn3)cc2C(F)(F)F)cc1C(=O)O | -0.75 | 0.2 | 0.07 | -0.83 | -0.07 | -0.1 |
| O=C1Nc2nc(-c3c(O)cccc3OCC3CC3)cc([C@@H]3CCCNC3)c2CO1 | 0.61 | 2.37 | 2.04 | 1.54 | 1.1 | -0.03 |
| COc1cc(-c2nn([C@H]3CC[C@H](N4CCN(C(C)=O)CC4)CC3)c3ncnc(N)c23)ccc1NC(=O)c1cc2ccccc2n1C | 14.2 | 1.13 | 21 | 0 | 3.54 | 8.28 |
| CC(C)S(=O)(=O)c1ccccc1Nc1nc(N[C@@H]2CCCN(CCCCCCCNC(=O)COc3cccc4c3C(=O)N(C3CCC(=O)NC3=O)C4=O)C2)ncc1Cl (stereo partly drawn) | 8.06 | 4.21 | 3.26 | 11.1 | 3.07 | 10.6 |
